Values joined by “and” are separate entries in the source; they are usually repeats but may differ in a detail not shown here. Equal values may be shown once. Screen size: about 5,500 compounds; about 2,000 (36%) were called active. About 18% were inconclusive and are not listed. Rule as the data show it: active = normalized growth mostly below about 0.91 (no sharp cut-off); inconclusive = no clear call, values can overlap the other calls; inactive = mostly above about 0.92. This is one part of the list.
Test: chemical genetic growth profiling, strain panel (AID 1159580);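 also: tested at 20 µM; growth read once vehicle control cultures reached saturation at 30 °C; 1 = growth at the plate median or of vehicle wells; lower values mean less growth of the strain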
Settings: S. cerevisiae deletion strains, growth OD

Measured: normalized growth

COc1cc([C@@H]2c3cc4c(cc3C(OC3O[C@@H]5COC(C)O[C@H]5[C@H](O)[C@H]3O)C3COC(=O)[C@@H]32)OCO4)cc(OC)c1O (some centres undefined)
inactive: locus YAL021C, strain ccr4, hits give low values 1.03 | locus YAL026C, strain drs2, hits give low values 1.05 | locus YAL030W, strain snc1, hits give low values 1.05 | locus YBL061C, strain skt5, hits give low values 1.02 | locus YBR009C, strain hhf1, hits give low values 1.01 | locus YBR021W, strain FUR4, hits give low values 0.961 | locus YBR023C, strain chs3, hits give low values 1.03 | locus YBR171W, strain sec66, hits give low values 1.07 | locus YBR229C, strain ROT2, hits give low values 1.01 | locus YBR231C, strain swc5, hits give low values 1.03 | locus YBR279W, strain paf1, hits give low values 1.02 | locus YCL011C, strain gbp2, hits give low values 1.04 | locus YCL016C, strain dcc1, hits give low values 1.02 | locus YCL029C, strain bik1, hits give low values 0.989 | locus YCL069W, strain vba3, hits give low values 1.05 | locus YCR088W, strain abp1, hits give low values 1.04 | locus YDL005C, strain med2, hits give low values 1.02 | locus YDL035C, strain GPR1, hits give low values 0.996 | locus YDL040C, strain nat1, hits give low values 1.03 | locus YDL074C, strain BRE1, hits give low values 0.947 | locus YDL101C, strain DUN1, hits give low values 1 | locus YDL134C, strain PPH21, hits give low values 1.01 | locus YDL185W, strain tfp1, hits give low values 0.979 | locus YDL192W, strain arf1, hits give low values 0.991 | locus YDR001C, strain nth1, hits give low values 1.02 | locus YDR069C, strain doa4, hits give low values 1.04 | locus YDR101C, strain arx1, hits give low values 0.981 | locus YDR137W, strain rgp1, hits give low values 1.06 | locus YDR159W, strain sac3, hits give low values 0.987 | locus YDR162C, strain NBP2, hits give low values 1.03 | locus YDR195W, strain ref2 1.03 | locus YDR297W, strain sur2, hits give low values 1.02 | locus YDR318W, strain mcm21, hits give low values 1.01 | locus YDR334W, strain swr1, hits give low values 1.06 | locus YDR335W, strain msn5, hits give low values 1.05 | locus YDR388W, hits give low values 1 | locus YDR392W, strain spt3, hits give low values 0.948 | locus YDR502C, strain sam2, hits give low values 0.974 | locus YEL003W, strain gim4, hits give low values 1.04 | locus YEL037C, strain rad23, hits give low values 1.05 | locus YEL061C, strain CIN8 (second series), hits give low values 1.03 | locus YEL061C, strain CIN8, hits give low values 1.01 | locus YER015W, strain faa2, hits give low values 1.03 | locus YER016W, strain bim1, hits give low values 1.03 | locus YER110C, hits give low values 0.993 | locus YER111C, strain swi4, hits give low values 1.03 | locus YER155C, strain BEM2 (second series), hits give low values 1.05 | locus YER155C, strain BEM2, hits give low values 0.981 | locus YER167W, strain BCK2, hits give low values 0.998 | locus YFR010W, strain ubp6, hits give low values 1.02 | locus YGL078C, strain dbp3, hits give low values 0.976 | locus YGL086W, strain mad1, hits give low values 0.965 | locus YGL167C, strain pmr1, hits give low values 1.05 | locus YGL173C, strain kem1, hits give low values 1.02 | locus YGL227W, strain vid30, hits give low values 1.03 | locus YGL240W, strain doc1, hits give low values 0.994 | locus YGL248W, strain PDE1, hits give low values 1.01 | locus YGL253W, strain hxk2, hits give low values 1.05 | locus YGR078C, strain PAC10, hits give low values 1.01 | locus YGR135W, strain pre9, hits give low values 1.02 | locus YGR252W, strain gcn5, hits give low values 1.02 | locus YHR013C, strain ard1, hits give low values 1.04 | locus YHR027C, strain rpn1, hits give low values 1.01 | locus YHR030C, strain SLT2, hits give low values 0.998 and 1.06 | locus YHR079C, strain IRE1 (second series), hits give low values 0.992 | locus YHR079C, strain IRE1, hits give low values 1.12 | locus YHR094C, strain hxt1, hits give low values 0.995 | locus YHR129C, strain ARP1, hits give low values 0.998 | locus YHR142W, strain chs7, hits give low values 1.06 | locus YHR200W, strain rpn10, hits give low values 1 | locus YIL066C, strain RNR3, hits give low values 0.997 | locus YIL073C, strain SPO22, hits give low values 0.958 | locus YIL125W, strain kgd1, hits give low values 0.997 | locus YIR030C, strain dcg1, hits give low values 0.995 | locus YJL092W, strain hpr5, hits give low values 1.04 | locus YJL095W, strain BCK1 (second series), hits give low values 1.03 | locus YJL095W, strain BCK1, hits give low values 1.03 and 1.06 | locus YJL115W, strain asf1, hits give low values 1.04 | locus YJL129C, strain trk1, hits give low values 1.05 | locus YJL134W, strain LCB3, hits give low values 0.998 | locus YJL154C, strain vps35, hits give low values 1.02 | locus YJL164C, strain tpk1, hits give low values 1.05 | locus YJL166W, strain qcr8, hits give low values 1.02 | locus YJL168C, strain set2, hits give low values 0.998 | locus YJL187C, strain SWE1 (second series), hits give low values 1 | locus YJR043C, strain POL32, hits give low values 0.992 | locus YJR066W, strain TOR1, hits give low values 0.995 | locus YKL009W, strain mrt4, hits give low values 1.06 | locus YKL068W, hits give low values 0.995 | locus YKL085W, strain MDH1 (second series), hits give low values 1.01 | locus YKL085W, strain MDH1, hits give low values 1.01 | locus YKL160W, strain elf1, hits give low values 1.02 | locus YKL190W, strain CNB1, hits give low values 1.02 | locus YKR001C, strain vps1, hits give low values 1.01 | locus YKR026C, strain gcn3, hits give low values 1.04 | locus YKR091W, strain srl3, hits give low values 1.03 | locus YLL001W, strain dnm1, hits give low values 1.04 | locus YLL026W, hits give low values 1.04 | locus YLL041C, strain sdh2, hits give low values 1.02 | locus YLR027C, strain aat2, hits give low values 1.05 | locus YLR039C, strain RIC1, hits give low values 1.01 | locus YLR058C, strain SHM2, hits give low values 1.02 | locus YLR102C, strain apc9, hits give low values 0.999 | locus YLR113W, strain HOG1, hits give low values 1.06 | locus YLR221C, strain rsa3, hits give low values 1.04 | locus YLR258W, strain gsy2, hits give low values 1.03 | locus YLR262C, strain YPT6 (second series), hits give low values 1.05 | locus YLR262C, strain YPT6, hits give low values 1.01 | locus YLR268W, strain sec22, hits give low values 0.957 | locus YLR320W, strain mms22, hits give low values 1 | locus YLR330W, strain CHS5, hits give low values 1.02 | locus YLR342W, strain FKS1 (second series), hits give low values 1.01 | locus YLR342W, strain FKS1, hits give low values 1.02 | locus YLR357W, strain rsc2, hits give low values 1.04 | locus YLR370C, strain arc18, hits give low values 1.04 | locus YLR371W, strain rom2, hits give low values 0.979 | locus YLR384C, strain iki3, hits give low values 1.02 | locus YLR418C, strain cdc73, hits give low values 0.998 | locus YML016C, strain PPZ1, hits give low values 0.999 | locus YML032C, strain rad52, hits give low values 0.982 | locus YML120C, strain ndi1, hits give low values 1.03 | locus YML124C, strain tub3, hits give low values 0.996 | locus YMR058W, strain fet3, hits give low values 1.02 | locus YMR078C, strain ctf18, hits give low values 0.996 | locus YMR125W, strain sto1, hits give low values 1.07 | locus YMR129W, hits give low values 1.04 | locus YMR205C, strain PFK2, hits give low values 1.02 | locus YMR223W, strain ubp8, hits give low values 1 | locus YMR231W, strain pep5, hits give low values 1.03 | locus YMR307W, strain GAS1, hits give low values 1.06 | locus YNL067W, strain RPL9B, hits give low values 1.01 | locus YNL071W, strain lat1, hits give low values 1.04 | locus YNL153C, strain GIM3, hits give low values 1.02 | locus YNL183C, strain NPR1, hits give low values 0.995 | locus YNL209W, strain ssb2, hits give low values 1.03 | locus YNL233W, strain BNI4, hits give low values 0.991 | locus YNL248C, strain rpa49, hits give low values 1.02 | locus YNL250W, strain rad50, hits give low values 0.96 | locus YNL271C, strain bni1, hits give low values 0.984 | locus YNL298W, strain CLA4, hits give low values 0.994 | locus YNL307C, strain MCK1, hits give low values 0.996 | locus YNL322C, strain KRE1 (second series), hits give low values 1.03 | locus YNL322C, strain KRE1, hits give low values 1.01 | locus YNR049C, strain mso1, hits give low values 1.03 | locus YNR052C, strain pop2, hits give low values 0.985 | locus YOL012C, strain htz1 0.834 | locus YOL147C, strain pex11, hits give low values 1 | locus YOR001W, strain rrp6, hits give low values 1.03 | locus YOR061W, strain CKA2, hits give low values 0.996 | locus YOR069W, strain VPS5, hits give low values 0.991 | locus YOR070C, strain gyp1, hits give low values 1.04 | locus YOR080W, strain dia2, hits give low values 1.02 | locus YOR083W, strain WHI5, hits give low values 0.979 | locus YOR106W, strain vam3, hits give low values 1.04 | locus YOR136W, strain idh2, hits give low values 0.971 | locus YOR144C, strain elg1, hits give low values 0.998 | locus YOR184W, strain ser1, hits give low values 1 | locus YOR231W, strain MKK1, hits give low values 1.05 | locus YOR265W, strain rbl2, hits give low values 1.01 | locus YOR270C, strain vph1, hits give low values 1.15 | locus YOR290C, strain snf2, hits give low values 1.04 | locus YOR316C, strain cot1, hits give low values 0.997 | locus YPL051W, strain arl3, hits give low values 1.04 | locus YPL055C, strain LGE1, hits give low values 1.01 | locus YPL078C, strain atp4, hits give low values 1.04 | locus YPL106C, strain sse1, hits give low values 1.07 | locus YPL240C, strain hsp82, hits give low values 1.02 | locus YPL241C, strain CIN2, hits give low values 1.01 | locus YPL256C, strain CLN2, hits give low values 1.08 | locus YPR119W, strain clb2, hits give low values 0.998 | locus YPR141C, strain kar3, hits give low values 0.99 | locus YPR163C, strain tif3, hits give low values 0.985 | locus YPR167C, strain met16, hits give low values 1.01 | strain wtn01, hits give low values 0.97

Reference: PubChem BioAssay AID1159580 (chemical genetic matrix, 2015)
